Measured values as given in publication PMC5540273 (PLoS ONE, 2017).
Where “and” joins values, the source holds several entries; their conditions need not be identical. Identical values can stand only once. Like-named read-outs stand apart in the source and are kept apart here.

Experiments:
Details in all cases: concentration: 1 μM, replicates: in singlicate, n = 1
DAPK1 = tested on: DAPK1
DAPK2 = tested on: DAPK2
DAPK3 = tested on: DAPK3
DCAMKL1 = tested on: T1, DCAMKL1
T1 construct: gene DCLK1

DCAMKL2 = tested on: T2, DCAMKL2
T2 construct: gene DCLK2

DCAMKL3 = tested on: T3, DCAMKL3
T3 construct: gene DCLK3

DDR1 = tested on: DDR1
DDR2 = tested on: DDR2
DLK = tested on: T4, DLK
T4 construct: gene MAP3K12

DMPK2 = tested on: T5, DMPK2
T5 construct: gene CDC42BPG
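Further: KINOMEscan kinase panel screen.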

Row | SMILES | %Inh (DAPK1) [%] | %Inh (DAPK2) [%] | %Inh (DAPK3) [%] | %Inh (DCAMKL1) [%] | %Inh (DCAMKL2) [%] | %Inh (DCAMKL3) [%] | %Inh (DDR1) [%] | %Inh (DDR2) [%] | %Inh (DLK) [%] | %Inh (DMPK2) [%] | %Inh (DAPK1; 1 µM) | %Inh (DAPK3; 1 µM) | %Inh (DCAMKL1; 1 µM) | %Inh (DCAMKL2; 1 µM) | %Inh (DCAMKL3; 1 µM) | %Inh (DDR1; 1 µM) | %Inh (DDR2; 1 µM) | %Inh (DLK; 1 µM) | %Inh (DMPK2; 1 µM) | %Inh (DAPK2; 1 µM)
1 | c1ccc(-c2n[nH]cc2-c2ccnc3ccccc23)nc1 [GW271431] | 0 | 0 | 26 | 12 | 11 | 0 | 8 | 0 | 3 | 18 | – | – | – | – | – | – | – | – | – | –
2 | Cl.Cl.Cl.Fc1ccc(-c2ncn(C3CCNCC3)c2-c2ccnc(Nc3ccccc3)n2)cc1 [SB-238039] | – | 0 | – | – | – | – | – | – | – | – | 0% and 24% | 18% and 0% | 18% and 12% | 22% and 33% | 8% and 75% | 87% and 84% | 87% and 63% | 29% and 7% | 99.9% and 99.8% | –
3 | Cn1cc(-c2ccc3c(c2)CCN3C(=O)Cc2ccccc2Cl)c2c(N)ncnc21 [GSK2608885] | 0 | 0 | 5 | 13 | 1 | 35 | 100 | 93.4 | 6 | 100 | – | – | – | – | – | – | – | – | – | –
4 | Cc1nnc(-c2ccc3ncc(-c4ccc(S(C)=O)cc4)n3c2)o1 (centres unmarked) | 22 | 0 | 0 | 18 | 0 | 0 | 8 | 24 | 0 | 0 | – | – | – | – | – | – | – | – | – | –
5 | NS(=O)(=O)c1cccc(-c2ccc3ncc(N4CCOCC4)nc3c2)c1 [GSK1535721] | 18 | 12 | 18 | 10 | 0 | 0 | 0 | 23 | 26 | 1 | – | – | – | – | – | – | – | – | – | –
6 | CN(C(=O)c1ccc(-c2cc(-c3c[nH]nc3-c3ccccn3)ccn2)cc1)C1CCOCC1 [GW810083] | 11 | 2 | 0 | 0 | 0 | 19 | 0 | 36 | 14 | 0 | – | – | – | – | – | – | – | – | – | –
7 | COc1cc2c(cc1OCCN1CCN(C)CC1)ncc1c3ccc(C#N)cc3[nH]c21 | 44 | 0 | 7 | 40 | 0 | 100 | 0 | 8 | 78 | 0 | – | – | – | – | – | – | – | – | – | –
8 | CC(C)(CN)c1nc(-c2ccc(Cl)c(O)c2)c(-c2ccncc2)[nH]1.O=C(O)C(F)(F)F [SB-477794] | – | – | – | – | 0 | – | – | – | – | – | 11% and 19% | 33% and 17% | 7% and 3% | – | 29% and 36% | 94.5% and 90.8% | 80% and 78% | 37% and 42% | 90.8% and 88% | 0% and 5%
9 | Cc1nnc(-c2ccc(C)c(-c3ccc(C(=O)Nc4ccc(NS(C)(=O)=O)cc4)cc3)c2)o1 [GW702865] | 8 | 3 | 18 | 8 | 0 | 0 | 0 | 46 | 0 | 0 | – | – | – | – | – | – | – | – | – | –
10 | CC(=O)Nc1ccc(COc2ccc(Nc3ccnc4cc(-c5ccccn5)ccc34)cc2)cc1.Cl [GW440148] | 0 | 0 | 21 | 5 | 0 | 9 | 29 | 0 | 71 | 2 | – | – | – | – | – | – | – | – | – | –
11 | Cc1c2ccc(N(C)c3ccnc(Nc4cccc(S(N)(=O)=O)c4)n3)cc2nn1Cc1ccccc1.Cl.Cl [GW787226] | 0 | 1 | 0 | 24 | 0 | 0 | 97.7 | 96.8 | 0 | 0 | – | – | – | – | – | – | – | – | – | –
12 | COc1ccc(CNC(=O)NC2CCN(c3ccnc(Nc4ccc(OC)cc4)n3)C2)cc1 (centres unmarked) [GSK1379727] | 0 | 0 | 20 | 11 | 0 | 5 | 0 | 20 | 50 | 0 | – | – | – | – | – | – | – | – | – | –
13 | O=c1cc(N2CCOCC2)nc2n(Cc3cccc4ccccc34)ccn12 [GSK2333389] | 0 | 0 | 0 | 0 | 0 | 2 | 14 | 0 | 0 | 0 | – | – | – | – | – | – | – | – | – | –
14 | CSc1ccc(-c2cc3ncnc(SCC(=O)O)c3s2)cc1 | 12 | 0 | 0 | 0 | 15 | 8 | 0 | 8 | 44 | 0 | – | – | – | – | – | – | – | – | – | –
15 | NCCNS(=O)(=O)c1ccc(-c2ccnc3[nH]ccc23)cc1 [GSK977617] | – | – | – | – | – | – | 0 | – | – | – | 94% and 90.7% | 98.5% and 97.6% | 50% and 52% | 34% and 28% | 58% and 39% | – | 12% and 8% | 48% and 40% | 78% and 71% | 91.4% and 86%
16 | COc1ccc(Nc2ncc(C#N)c(Nc3ccccc3C(N)=O)n2)cc1N1CCN(C)CC1.Cl [GSK1558669] | 97.8 | 98.5 | 99.2 | 97.4 | 100 | 99.6 | 100 | 94.2 | 97.8 | 89 | – | – | – | – | – | – | – | – | – | –
17 | CCc1nc(-c2cccc(C)c2)c(-c2ccnc(NCc3ccccc3)c2)s1 | 2 | 10 | 0 | 10 | 8 | 0 | 14 | 18 | 0 | 5 | – | – | – | – | – | – | – | – | – | –
18 | Nc1nccc(-c2c(-c3ccc(F)cc3)ncn2C2CCN(CC(F)(F)F)CC2)n1 [SB-236560] | 20 | 0 | 0 | 0 | 0 | 18 | 90.8 | 76 | 17 | 12 | – | – | – | – | – | – | – | – | – | –
19 | CN(C1=C(c2ccccc2)C(=O)NC1=O)c1ccccc1 [SB-334860] | 26 | 0 | 8 | 19 | 11 | 0 | 0 | 4 | 9 | 12 | – | – | – | – | – | – | – | – | – | –
20 | O=C1NC(=O)C(N2CCc3ccccc32)=C1c1cccc(Cl)c1 [SB-408010] | 5 | 0 | 0 | 0 | 21 | 21 | 0 | 0 | 0 | 0 | – | – | – | – | – | – | – | – | – | –
21 | O=C(c1ccc(-c2cc(-c3c[nH]nc3-c3ccccn3)ccn2)cc1)N1CCOCC1 [GW812171] | 0 | 0 | 11 | 30 | 0 | 0 | 0 | 30 | 0 | 0 | – | – | – | – | – | – | – | – | – | –
22 | Nc1nc(-c2ccc3c(N)n[nH]c3c2)cc(N2CCCC2)n1 [GSK2227430] | 0 | 0 | 1 | 13 | 0 | 0 | 7 | 3 | 0 | 0 | – | – | – | – | – | – | – | – | – | –
23 | CC(C)Oc1ccc2c(-c3ccnc(Nc4ccc(N5CCN(C)CC5)cc4)n3)cnn2n1 [GW696155] | 97.9 | 90.3 | 99.6 | 93.5 | 91 | 99.2 | 45 | 74 | 89 | 13 | – | – | – | – | – | – | – | – | – | –
24 | CN1c2ccc(CNc3ccc(F)cc3)cc2-c2c(cnn2C)S1(=O)=O | 11 | 0 | 0 | 14 | 0 | 0 | 4 | 35 | 0 | 0 | – | – | – | – | – | – | – | – | – | –
25 | COC(=O)Nc1nc2cc(Oc3ccc(NC(=O)Nc4cc(F)ccc4F)cc3)ccc2[nH]1.Cl [GW701424] | 0 | 0 | 8 | 11 | 0 | 17 | 100 | 99.2 | 0 | 1 | – | – | – | – | – | – | – | – | – | –
26 | Fc1ccc(-c2nn3c(OCC(F)(F)F)cccc3c2-c2ccncc2)cc1 [GW514784] | 0 | 0 | 0 | 0 | 0 | 36 | 80 | 81 | 40 | 95.3 | – | – | – | – | – | – | – | – | – | –
27 | O=c1cc(N2CCOCC2)nc2n(Cc3cccc(F)c3)ccn12 [GSK2297430] | 0 | 0 | 0 | 0 | 0 | 2 | 0 | 1 | 23 | 4 | – | – | – | – | – | – | – | – | – | –
28 | Cl.Oc1cccc(Nc2ccnc3cc(-c4ccncc4)ccc23)c1 [GW494601] | 5 | 3 | 15 | 4 | 0 | 8 | 68 | 82 | 54 | 0 | – | – | – | – | – | – | – | – | – | –
29 | Cl.Nc1ncnc2occ(-c3ccc(NC(=O)Nc4cc(C(F)(F)F)ccc4F)cc3)c12 [SB-707548] | 24 | 14 | 14 | 17 | 4 | 0 | 100 | 98.3 | 21 | 24 | – | – | – | – | – | – | – | – | – | –
